Reference: PubChem BioAssay (Tox21)
Results filed as inconclusive are left out. Active and inactive are the calls of the source. Unless noted, calls follow the shape of the dose curve; as a rule, active = well fitted curve in the direction sought with a large enough effect in the repeat runs; inconclusive = weak or mixed curves; inactive = no such curve, though single readings can be large; an effect the other way counts as inactive or inconclusive.

How the values were obtained:
[1] = qHTS assay to identify small molecule antagonists of the thyroid receptor (TR) signaling pathway (AID 743065); also: nearly all actives have a fitted effect of over 55% in size; also: potency is read from the fitted curve at half-maximal effect; as to activity, negative = inhibition: series mostly up to about 70 µM
In short: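 Antagonism measured as loss of luciferase signal in GH3 cells stably carrying a TRE-luciferase reporter, co-treated with compound and T3 (1 nM final) for 23.5 h at 37 C. Viability was read in the same well by CellTiter-Fluor.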

[2] = system: thyroid hormone receptor (rat, GH3 cells); experiment: qHTS assay to identify small molecule agonists of the thyroid receptor (TR) signaling pathway (AID 743066; calls by dose curve)
[3] = target: Estrogen receptor (Homo sapiens) (UniProt P03372); experiment: qHTS assay to identify small molecule agonists of the estrogen receptor alpha (ER-alpha) signaling pathway (AID 743075; calls by dose curve;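 also: HEK293 GripTite cells with ER-alpha and UAS-driven beta-lactamase reporter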)
Chain of Estrogen receptor (Homo sapiens) (P03372 whole entry, looked up): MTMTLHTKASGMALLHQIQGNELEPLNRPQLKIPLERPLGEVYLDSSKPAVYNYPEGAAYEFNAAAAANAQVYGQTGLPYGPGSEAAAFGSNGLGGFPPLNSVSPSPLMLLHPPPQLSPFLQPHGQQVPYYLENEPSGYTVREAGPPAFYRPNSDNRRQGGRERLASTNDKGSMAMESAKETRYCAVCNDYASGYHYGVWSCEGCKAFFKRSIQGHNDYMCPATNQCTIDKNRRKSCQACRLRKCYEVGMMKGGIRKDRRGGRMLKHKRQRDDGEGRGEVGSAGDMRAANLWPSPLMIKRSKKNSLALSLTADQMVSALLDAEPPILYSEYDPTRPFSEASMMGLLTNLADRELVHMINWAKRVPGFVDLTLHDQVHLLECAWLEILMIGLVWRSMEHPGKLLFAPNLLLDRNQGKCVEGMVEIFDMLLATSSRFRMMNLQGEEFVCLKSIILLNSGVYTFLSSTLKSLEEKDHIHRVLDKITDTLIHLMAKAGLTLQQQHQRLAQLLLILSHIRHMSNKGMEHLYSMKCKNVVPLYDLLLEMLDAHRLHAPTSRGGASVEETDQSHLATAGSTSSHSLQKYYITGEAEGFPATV

[4] = target: Estrogen receptor (Homo sapiens) (UniProt P03372); experiment: qHTS assay to identify small molecule agonists of the estrogen receptor alpha (ER-alpha) signaling pathway using the BG1 cell line (AID 743079); also: nearly all actives have a fitted effect of over 20% in size; also: potency is read from the fitted curve at half-maximal effect
[5] = qHTS assay to identify small molecule antagonists of the estrogen receptor alpha (ER-alpha) signaling pathway using the BG1 cell line (AID 743080; calls by dose curve;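 also: BG1 cells stimulated with 17beta-estradiol alongside compound; nearly all actives have a fitted effect of over 25% in size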; also: potency is read from the fitted curve at half-maximal effect)
In short: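 BG1-Luc-4E2 cells (endogenous full-length ER-alpha, 4xERE luciferase) hormone-starved 5 days in charcoal-stripped FBS, plated 4,000/well for 24 h, then compound plus 17beta-estradiol for 21.5 h at 37 C; ONE-Glo luminescence read.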

[6] = qHTS assay to identify small molecule antagonists of the estrogen receptor alpha (ER-alpha) signaling pathway using the BG1 cell line - cell viability counter screen (AID 743081);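 also: compound given together with 17beta-estradiol as the ER stimulus; nearly all actives have a fitted effect of over 45% in size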; also: potency is read from the fitted curve at half-maximal effect
Aromatase (Homo sapiens) = Aromatase (Homo sapiens) (UniProt P11511); experiment: qHTS assay to identify aromatase inhibitors (AID 743083); also: nearly all actives have a fitted effect of over 55% in size; also: potency is read from the fitted curve at half-maximal effect; as to activity, negative = inhibition: series mostly up to about 70 µM
Chain of Aromatase (Homo sapiens) (P11511 whole entry, looked up): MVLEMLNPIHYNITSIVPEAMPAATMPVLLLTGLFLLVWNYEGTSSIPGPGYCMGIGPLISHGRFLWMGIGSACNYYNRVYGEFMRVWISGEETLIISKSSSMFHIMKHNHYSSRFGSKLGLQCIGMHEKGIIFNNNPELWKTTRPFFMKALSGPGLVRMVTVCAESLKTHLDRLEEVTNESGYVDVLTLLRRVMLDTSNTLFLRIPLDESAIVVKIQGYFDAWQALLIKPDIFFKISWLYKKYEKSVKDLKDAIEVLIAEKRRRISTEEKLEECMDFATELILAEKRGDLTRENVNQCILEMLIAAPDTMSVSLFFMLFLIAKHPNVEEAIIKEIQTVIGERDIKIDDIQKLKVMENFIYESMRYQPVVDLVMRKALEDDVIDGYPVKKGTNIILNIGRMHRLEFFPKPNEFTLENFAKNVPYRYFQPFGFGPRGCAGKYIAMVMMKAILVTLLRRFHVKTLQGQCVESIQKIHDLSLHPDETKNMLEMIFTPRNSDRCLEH

[7] = qHTS assay to identify aromatase inhibitors - cell viability counter screen (AID 743084);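 also: cells stimulated with testosterone during compound exposure; nearly all actives have a fitted effect of over 55% in size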; also: potency is read from the fitted curve at half-maximal effect
[8] = qHTS assay to identify small molecule antagonists of the estrogen receptor alpha (ER-alpha) signaling pathway - cell viability counter screen (AID 743074; calls by dose curve;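 also: HEK293 cells carrying ER-alpha-UAS-bla reporter stimulated with 17beta-estradiol; nearly all actives have a fitted effect of over 45% in size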; also: potency is read from the fitted curve at half-maximal effect)
[9] = target: Estrogen receptor (Homo sapiens) (UniProt P03372); experiment: qHTS assay to identify small molecule antagonists of the estrogen receptor alpha (ER-alpha) signaling pathway (AID 743069; active = well fitted curve in the direction sought with a large enough effect in the signal ratio in the repeat runs, not every such curve was filed as active; the % refers to the signal ratio; also: potency is read from the fitted curve at half-maximal effect)
In short: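 Antagonist mode: compounds in DMSO were co-added with 17beta-estradiol to ER-alpha-bla HEK293 cells (2% charcoal-stripped serum) and left 18 h at 37C. Reporter inhibition was measured as FRET fluorescence after 2 h LiveBLAzer substrate at room temperature.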
% is scaled to controls: 0 for no effect and ±100 for the full control effect.

C=Cc1ccc(OC(C)=O)cc1
inactive: Potency [1] | Potency [2] | Potency [3] | Potency [4] | Potency [5] | Potency [6] | Potency (Aromatase (Homo sapiens)) | Potency [7]

CCNc1nc(N)nc(Cl)n1
inactive: Potency [1] | Potency [8] | Potency [6]

Cc1c(C2(c3cc(Br)c(O)c(Br)c3C)OS(=O)(=O)c3ccccc32)cc(Br)c(O)c1Br
inactive: Potency [2]
active: Potency [1] 21 µM | Potency [6] 11.8 µM | Potency (Aromatase (Homo sapiens)) 16.7 µM | Potency [7] 18.8 µM

CC(C)(C)CCCCCCOC(=O)c1ccccc1C(=O)OCCCCCCC(C)(C)C
inactive: Potency [1] | Potency [9] | Potency [3] | Potency [4] | Potency [5] | Potency [6] | Potency (Aromatase (Homo sapiens)) | Potency [7]

CNS(=O)(=O)c1cc(C(=O)N2CCC(CCN3C4CCC3CC(n3c(C)nc5ccccc53)C4)(c3cccc(F)c3)CC2)c(Cl)cc1F (stereo not drawn)
inactive: Potency [8] | Potency [6]
active: Potency [1] 48.6 µM | Potency (Aromatase (Homo sapiens)) 68.6 µM

CCC(Cl)CC(Cl)C(Cl)C(Cl)C(Cl)C(C)Cl (stereo not drawn)
active: Potency [4] 0.594 µM
inactive: Potency [1] | activity, negative = inhibition [9] 21.9% [at 15 µM] | activity, negative = cytotoxicity [8] -22.7% [at 15 µM] | activation [3] 3.15% [at 14.9 µM] | Potency [6] | Potency (Aromatase (Homo sapiens)) | Potency [7]

C1=CCC2CC=CC2C1 (stereo not drawn)
inactive: Potency [1] | Potency [2] | Potency [8] | Potency [6] | Potency (Aromatase (Homo sapiens)) | Potency [7]

COc1ccc(N)c([N+](=O)[O-])c1
inactive: Potency [1] | Potency [2] | Potency [8] | Potency [6] | Potency (Aromatase (Homo sapiens)) | Potency [7]

O=C(O)c1ccc(O)cc1O
inactive: Potency [1] | Potency [2] | Potency [8] | Potency [6] | Potency (Aromatase (Homo sapiens)) | Potency [7]

O=[N+]([O-])C1(Br)COCOC1
active: Potency [1] 15.4 µM | Potency [5] 96.9 µM | Potency (Aromatase (Homo sapiens)) 30.6 µM | Potency [7] 43.3 µM
inactive: Potency [9] | Potency [8] | Potency [3] | Potency [4] | Potency [6]

CC(=O)C(C)=O
inactive: Potency [1] | Potency [2] | Potency [8] | Potency [6] | Potency (Aromatase (Homo sapiens)) | Potency [7]

CCO[Si](C)(CCCOCC1CO1)OCC (stereo not drawn)
inactive: Potency [2] | Potency [9] | Potency [8] | Potency [3] | Potency [4] | Potency [5] | Potency [6] | Potency (Aromatase (Homo sapiens))

CC(CN(CCN(CC(C)OCCO)CC(C)OCCO)CC(C)OCCO)OCCO (stereo not drawn)
inactive: Potency [1] | Potency [2] | Potency [8] | Potency [6] | Potency (Aromatase (Homo sapiens)) | Potency [7]

Nc1ccc(F)cc1
inactive: Potency [1] | Potency [2] | Potency [3] | Potency [4] | Potency [5] | Potency [6] | Potency (Aromatase (Homo sapiens)) | Potency [7]

COC(=O)C1=C(C)NC(C)=C(C(=O)OC(C)(C)CN(C)CCC(c2ccccc2)c2ccccc2)C1c1cccc([N+](=O)[O-])c1 (stereo not drawn)
active: Potency [1] 6.68 µM | Potency [9] 10.7 µM [inhibitor] | Potency [5] 26.6 µM | Potency (Aromatase (Homo sapiens)) 18.8 µM
inactive: Potency [3] | Potency [6] | Potency [7]

Cc1ccc(Cl)cc1N
inactive: Potency [1] | Potency [2] | Potency [8] | Potency [6] | Potency (Aromatase (Homo sapiens)) | Potency [7]

O=C(O)CCC(=O)OC[C@@H](NC(=O)C(Cl)Cl)[C@H](O)c1ccc([N+](=O)[O-])cc1
inactive: Potency [1] | Potency [2] | Potency [8] | Potency [6] | Potency (Aromatase (Homo sapiens)) | Potency [7]

NC(=O)c1ccccc1[N+](=O)[O-]
inactive: Potency [2] | Potency [9] | Potency [8] | Potency [3] | Potency [4] | Potency [5] | Potency [6] | Potency (Aromatase (Homo sapiens)) | Potency [7]

CCCCOC(=O)CCCCC(=O)OCCCC
inactive: Potency [1] | Potency [2] | Potency [8] | Potency [6] | Potency [7]

CC12CC3CC(C)(C1)CC(N)(C3)C2
inactive: Potency [9] | Potency [3] | Potency [4] | Potency [5] | Potency [6] | Potency (Aromatase (Homo sapiens)) | Potency [7]
active: Potency [1] 29.8 µM

CC1CCCO1 (stereo not drawn)
inactive: Potency [1] | Potency [2] | Potency [8] | Potency [6] | Potency (Aromatase (Homo sapiens)) | Potency [7]

CCN(CC)c1ccc(C(=C2C=CC(=[N+](CC)CC)C=C2)c2ccc(S(=O)(=O)O)cc2S(=O)(=O)[O-])cc1
inactive: Potency [2]
active: Potency [1] 19.3 µM | Potency [8] 24.5 µM | Potency [6] 30.6 µM | Potency (Aromatase (Homo sapiens)) 9.69 µM | Potency [7] 19.3 µM

CC(C)(C)C1(CCc2ccc(Cl)cc2)CO1 (stereo not drawn)
inactive: Potency [2] | Potency [9] | Potency [8] | Potency [3] | Potency [4] | Potency [5] | Potency [6] | Potency (Aromatase (Homo sapiens)) | Potency [7]

Cc1cccc(C)c1NC(=O)c1cc(S(N)(=O)=O)c(Cl)cc1O
inactive: Potency [1] | Potency [2] | Potency [6] | Potency (Aromatase (Homo sapiens)) | Potency [7]

CNC1CCCN(c2c(F)cc3c(=O)c(C(=O)O)cn(C4CC4)c3c2OC)C1 (stereo not drawn)
inactive: Potency [2] | Potency [9] | Potency [8] | Potency [3] | Potency [4] | Potency [5] | Potency [6] | Potency (Aromatase (Homo sapiens)) | Potency [7]

CCCC(=O)OC(=O)CCC
inactive: Potency [1] | Potency [2] | Potency [6] | Potency (Aromatase (Homo sapiens)) | Potency [7]

CC1CCC(C(C)CS)CC1S (stereo not drawn)
inactive: Potency [1] | Potency [2] | Potency [8] | Potency [6] | Potency (Aromatase (Homo sapiens)) | Potency [7]

Cc1cc(CCC(=O)OCCOCCOCCOC(=O)CCc2cc(C)c(O)c(C(C)(C)C)c2)cc(C(C)(C)C)c1O
inactive: Potency [2] | Potency [8] | Potency [6] | Potency (Aromatase (Homo sapiens)) | Potency [7]

CCOC(=O)c1ccc(NC(=O)CN2CCCCC2)cc1
inactive: Potency [2] | Potency [9] | Potency [8] | Potency [3] | Potency [6] | Potency (Aromatase (Homo sapiens)) | Potency [7]

CC(=O)OCC(=O)[C@@]1(OC(C)=O)[C@@H](C)C[C@H]2[C@@H]3C[C@H](F)C4=CC(=O)C=C[C@]4(C)[C@@]3(F)[C@@H](O)C[C@@]21C
inactive: Potency [2] | Potency [8] | Potency [6] | Potency (Aromatase (Homo sapiens))

CCCCCCCCCCCCCC(=O)OCC(O)CO (stereo not drawn)
inactive: Potency [2] | Potency [8] | Potency [6] | Potency (Aromatase (Homo sapiens)) | Potency [7]

CCCc1nc2c(C)cc(-c3nc4ccccc4n3C)cc2n1Cc1ccc(-c2ccccc2C(=O)O)cc1
inactive: Potency [2] | Potency [8] | Potency [3] | Potency [4] | Potency [5] | Potency [6] | Potency (Aromatase (Homo sapiens)) | Potency [7]

Cc1ccc2c(c1[N+](=O)[O-])C(=O)c1ccccc1C2=O
active: Potency [4] 3.78 µM
inactive: Potency [2] | Potency [8] | Potency [3] | Potency [6] | Potency (Aromatase (Homo sapiens))

CN1C(CSCC(F)(F)F)Nc2cc(Cl)c(S(N)(=O)=O)cc2S1(=O)=O (stereo not drawn)
inactive: Potency [2] | Potency [9] | Potency [8] | Potency [3] | Potency [4] | Potency [5] | Potency [6] | Potency (Aromatase (Homo sapiens)) | Potency [7]

CN1CCCN(C(c2ccccc2)c2ccc(Cl)cc2)CC1 (stereo not drawn)
inactive: Potency [2] | Potency [9] | Potency [3] | Potency [4] | Potency [5] | Potency (Aromatase (Homo sapiens))
active: Potency [7] 21.1 µM

CC1=C2[C@@H]([C@H](C)CC[C@H]2/C=C(\C)C(=O)O)[C@H](O)C1
inactive: Potency [2] | Potency [9] | Potency [8] | Potency [3] | Potency [4] | Potency [5] | Potency [6] | Potency (Aromatase (Homo sapiens)) | Potency [7]

O=[N+]([O-])c1ccc2ncccc2c1
inactive: Potency [2] | Potency [9] | Potency [8] | Potency [3] | Potency [4] | Potency [5] | Potency [6] | Potency (Aromatase (Homo sapiens)) | Potency [7]

O=C(Oc1ccccc1)c1ccc2ccccc2c1O
inactive: Potency [2] | Potency [9] | Potency [8] | Potency [3] | Potency [6] | Potency (Aromatase (Homo sapiens)) | Potency [7]

CCN(Cc1cccc(S(=O)(=O)O)c1)c1ccc(C(=C2C=CC(=[N+](CC)Cc3cccc(S(=O)(=O)O)c3)C=C2)c2ccccc2S(=O)(=O)[O-])cc1
active: Potency [6] 38.7 µM | Potency (Aromatase (Homo sapiens)) 17.3 µM | Potency [7] 13.7 µM
inactive: Potency [2] | Potency [9] | Potency [3]

COc1ccc(-c2cc(=S)ss2)cc1
inactive: Potency [2] | Potency [8] | Potency [3] | Potency [6] | Potency (Aromatase (Homo sapiens))

Cc1ccccc1S(N)(=O)=O
inactive: Potency [2] | Potency [8] | Potency [6]

COc1ccc(-n2nc(C(F)F)cc2-c2ccc(S(C)=O)cc2)cc1 (stereo not drawn)
inactive: Potency [2] | Potency [8] | Potency [3] | Potency [4] | Potency [6] | Potency (Aromatase (Homo sapiens))

O=C(c1ccccc1)c1ccc(O)cc1
active: Potency [4] 9.8 µM
inactive: Potency [2] | Potency [8] | Potency [6] | Potency (Aromatase (Homo sapiens)) | Potency [7]

Cc1ccc(N(CC2=NCCN2)c2cccc(O)c2)cc1
inactive: Potency [2] | Potency [9] | Potency [8] | Potency [3] | Potency [5] | Potency [6] | Potency (Aromatase (Homo sapiens)) | Potency [7]

SCCc1cnccn1
inactive: Potency [2] | Potency [9] | Potency [5] | Potency [6] | Potency (Aromatase (Homo sapiens)) | Potency [7]

CCCCCCCC/C=C\CCCCCCCC(=O)OCCO
inactive: Potency [2] | Potency [9] | Potency [8] | Potency [3] | Potency [4] | Potency [5] | Potency [6] | Potency (Aromatase (Homo sapiens)) | Potency [7]

COc1cc(NC(C)CCCN)c2ncccc2c1 (stereo not drawn)
active: Potency [6] 10.1 µM
inactive: Potency [2] | Potency [9] | Potency [8] | Potency [3] | Potency (Aromatase (Homo sapiens)) | Potency [7]

COc1cc(C(C)=O)ccc1OCCCN1CCC(c2noc3cc(F)ccc23)CC1
inactive: Potency [2] | Potency [9] | Potency [8] | Potency [3] | Potency [4] | Potency [5] | Potency (Aromatase (Homo sapiens)) | Potency [7]
